Measurements taken from PubChem BioAssay (NCI).
This is part of a sample that, as a whole, favours compounds with a hit. Of some 79,000 tested, about 15% had one in any assay. Values without a mark were called inactive. Active and inactive are the calls of the source. Rule as the data show it: active = growth inhibition above about 70%; inactive = the rest.

Experiment: NCI Yeast Anticancer Drug Screen. Data for the bub3 strain (AID 167)
Settings: S. cerevisiae bub3 mutant strain, at 50.0 µM, active compounds read high
Procedure, shortened: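 Yeast carrying a defined mutation is treated with each compound, and growth is compared with that of vehicle-exposed cells to give inhibition.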

SMILES | growth inhibition
COC(=O)/C=C/c1cccc[n+]1[O-] | -4.4%
CN(C)CCCNc1c(C#N)[n+]([O-])c2cc(Cl)ccc2[n+]1[O-] | 60%
Cc1c(N=Nc2ccc(Br)cc2)c(-c2ccccc2)nn1C(N)=S | 96.5% (active)
COc1cc2c(c(OC)c1OC)-c1ccc(O)c(=O)cc1C(N=Cc1ccccc1)CC2 (stereo not given) | 0.2%
CCC(C)SC1SCC2C(=O)N(C)C3(CC3C)C(=O)OCC(NC(=O)c3nc4ccccc4cc3O)C(=O)NC(C)C(=O)N(C)C1C(=O)N(C)C1(CC1C)C(=O)OCC(NC(=O)c1nc3ccccc3cc1O)C(=O)NC(C)C(=O)N2C (stereo not given) | 91.2% (active)
O=C(N/C(=C\c1ccc2c(c1)OCO2)c1nc2ccccc2s1)c1ccccc1 | 96.8% (active)
CCCC/C=C1/CCC(CN(C)C)C1=O (stereo not given) | 61.9%
O=C(O)c1cc2c(cc1CC(Cc1ccc3c(c1)CCCC3)C(=O)O)CCCC2 (stereo not given) | 76.2% (active)
CCNC(=O)COc1ccc(Cl)cc1Cl | -29.4%
Fc1ccc(OCCC(Cn2ccnc2)c2ccc(Cl)cc2Cl)cc1 (stereo not given) | 99.2% (active)
Cc1ccc(NC(=O)/C(CC(=O)c2sc(Nc3ccc(Cl)c(Cl)c3)nc2C)=N\Nc2ccc([N+](=O)[O-])cc2[N+](=O)[O-])c(C)c1 | 96.8% (active)
Oc1ccc(C/C=C/c2ccccc2)cc1O | 99.2% (active)
CC(=O)OC1=CC2=CCC3C(CCC4(C)C(C(C)=O)CCC34)C2(C)CC1 (stereo not given) | -1.15%
CCCCNc1ccc(-c2c(N)nc(N)nc2CC)cc1[N+](=O)[O-] | -0.35%
ClCCOCCOc1c(Cl)cc(Cl)c(Cl)c1Cl | 59.6%
Cc1ccc(S(=O)(=O)C(=S)Sc2ccccc2)cc1 | 36.5%
CCC(C)(C)c1ccc(OCCO)c([N+](=O)[O-])c1 | 72.4% (active)
CCCCCCC(C)S(=O)(=O)c1ccc(C)cc1 (stereo not given) | 17.1%
O=C1N(Cc2ccccc2)CC1(c1ccccc1)C1CCCCC1O (stereo not given) | 65.6%
COc1cc2c(oc(=O)c3cc(C)cc(OC)c32)c2c(C3OC(C)C(O)C(C)(O)C3O)ccc(O)c12 (stereo not given) | 89.8% (active)

SMILES | growth inhibition
CCc1cc(C)cc(NC(=O)OC2CCCCC2C)c1 (stereo not given) | 91.3% (active)
Cc1cc(Nc2ccc(N=Nc3ccc(O)c4ncccc34)cc2)nc(C)n1 | 60.9%
Oc1ccc(C2SC(c3ccc(O)cc3)SC(c3ccc(O)cc3)S2)cc1 (stereo not given) | 98.1% (active)
O=[N+]([O-])c1cnc(Sc2cncc[n+]2[O-])s1 | 99.5% (active)
O=C(C1=Cc2ccccc2OC1)N1CCN(c2cccc(Cl)c2)CC1 | 89.5% (active)
O=C1C=CC(=O)c2cc(Sc3ccccc3)c(=O)ccc21 | 37%
O=C(O)CCCCCCC(=O)CCl | 58.4%
CC(=O)NC1=C(Sc2ccc(C)cc2)C(=O)c2ccccc2C1=O | 42%
Cc1cc(O)c(C=NC(=S)C(N)=S)c(=O)o1 | -26.5%
Cc1cc(C)c(Cc2cc(C(C)(C)C)cc(C)c2O)cc1Cc1cc(C(C)(C)C)cc(C)c1O | 49.9%
O=C(O)CCC/C(=N\Nc1ccccc1)C(=O)O | 99% (active)
Cc1cc(Oc2nc(Cl)nc(C(Cl)(Cl)Cl)c2Cl)cc(C)c1N(C)C (tested in a mixture with another compound) | 92.6% (active)
CC(NCCO)c1ccc2ccccc2c1 (stereo not given) | -14.9%
[O-][n+]1ccc(Br)c(/C=C/c2ccccc2)c1 | 24.6%
O=C(NCCNCCNCCNC(=O)c1cc(-c2ccccc2)nc2ccccc12)c1cc(-c2ccccc2)nc2ccccc12 | 99.2% (active)
CC(C)C(Sc1nc(-c2ccccc2)c(-c2ccccc2)[nH]1)C(=O)NN (stereo not given) | 89% (active)
O=C(CNc1cccc(Cl)c1)Nn1c(-c2ccccc2)nc2ccccc2c1=O | 96% (active)
O=C(COc1ccc(Cl)c(Cl)c1)Nc1ccc[n+](Cc2ccc(Cl)c(Cl)c2)c1 | 99.3% (active)
CCOC(=O)c1cnccc1CC1(C#N)c2ccccc2C=CN1C(=O)c1ccccc1 (stereo not given) | 75% (active)
O=C1C(N2CCOCC2)=C(Cl)C(=O)c2ncccc21 | 89.7% (active)

Experiment: NCI Yeast Anticancer Drug Screen. Data for the mlh1 rad18 strain (AID 175)
Settings: S. cerevisiae mlh1 rad18 strain growth inhibition; at 5.0 µM (retest, dose inferred, filed as 0.5); active compounds read high
Procedure, shortened: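 In this whole-cell yeast screen, a strain with altered DNA damage repair is challenged with compound, and its growth is measured against matched vehicle-treated controls.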

SMILES | growth inhibition
COC(=O)/C=C/c1cccc[n+]1[O-] | -1%
CN(C)CCCNc1c(C#N)[n+]([O-])c2cc(Cl)ccc2[n+]1[O-] | 80% (active)
Cc1c(N=Nc2ccc(Br)cc2)c(-c2ccccc2)nn1C(N)=S | 0%
COc1cc2c(c(OC)c1OC)-c1ccc(O)c(=O)cc1C(N=Cc1ccccc1)CC2 (stereo not given) | -2%
CCC(C)SC1SCC2C(=O)N(C)C3(CC3C)C(=O)OCC(NC(=O)c3nc4ccccc4cc3O)C(=O)NC(C)C(=O)N(C)C1C(=O)N(C)C1(CC1C)C(=O)OCC(NC(=O)c1nc3ccccc3cc1O)C(=O)NC(C)C(=O)N2C (stereo not given) | 94% (active)
O=C(N/C(=C\c1ccc2c(c1)OCO2)c1nc2ccccc2s1)c1ccccc1 | 18%
CCCC/C=C1/CCC(CN(C)C)C1=O (stereo not given) | 19%
O=C(O)c1cc2c(cc1CC(Cc1ccc3c(c1)CCCC3)C(=O)O)CCCC2 (stereo not given) | 8%
CCNC(=O)COc1ccc(Cl)cc1Cl | 8%
Fc1ccc(OCCC(Cn2ccnc2)c2ccc(Cl)cc2Cl)cc1 (stereo not given) | 55%
Cc1ccc(NC(=O)/C(CC(=O)c2sc(Nc3ccc(Cl)c(Cl)c3)nc2C)=N\Nc2ccc([N+](=O)[O-])cc2[N+](=O)[O-])c(C)c1 | 5%
Oc1ccc(C/C=C/c2ccccc2)cc1O | 9%
CC(=O)OC1=CC2=CCC3C(CCC4(C)C(C(C)=O)CCC34)C2(C)CC1 (stereo not given) | -4%
CCCCNc1ccc(-c2c(N)nc(N)nc2CC)cc1[N+](=O)[O-] | -9%
ClCCOCCOc1c(Cl)cc(Cl)c(Cl)c1Cl | 9%
Cc1ccc(S(=O)(=O)C(=S)Sc2ccccc2)cc1 | 11%
CCC(C)(C)c1ccc(OCCO)c([N+](=O)[O-])c1 | 29%
CCCCCCC(C)S(=O)(=O)c1ccc(C)cc1 (stereo not given) | -3%
O=C1N(Cc2ccccc2)CC1(c1ccccc1)C1CCCCC1O (stereo not given) | -2%
COc1cc2c(oc(=O)c3cc(C)cc(OC)c32)c2c(C3OC(C)C(O)C(C)(O)C3O)ccc(O)c12 (stereo not given) | 90% (active)

SMILES | growth inhibition
CCc1cc(C)cc(NC(=O)OC2CCCCC2C)c1 (stereo not given) | 38%
Cc1cc(Nc2ccc(N=Nc3ccc(O)c4ncccc34)cc2)nc(C)n1 | 0%
Oc1ccc(C2SC(c3ccc(O)cc3)SC(c3ccc(O)cc3)S2)cc1 (stereo not given) | 35%
O=[N+]([O-])c1cnc(Sc2cncc[n+]2[O-])s1 | 99% (active)
O=C(C1=Cc2ccccc2OC1)N1CCN(c2cccc(Cl)c2)CC1 | -12%
O=C1C=CC(=O)c2cc(Sc3ccccc3)c(=O)ccc21 | 33%
O=C(O)CCCCCCC(=O)CCl | 19%
CC(=O)NC1=C(Sc2ccc(C)cc2)C(=O)c2ccccc2C1=O | 99% (active)
Cc1cc(O)c(C=NC(=S)C(N)=S)c(=O)o1 | 17%
Cc1cc(C)c(Cc2cc(C(C)(C)C)cc(C)c2O)cc1Cc1cc(C(C)(C)C)cc(C)c1O | 2%
O=C(O)CCC/C(=N\Nc1ccccc1)C(=O)O | 7%
Cc1cc(Oc2nc(Cl)nc(C(Cl)(Cl)Cl)c2Cl)cc(C)c1N(C)C (tested in a mixture with another compound) | -8%
CC(NCCO)c1ccc2ccccc2c1 (stereo not given) | -1%
[O-][n+]1ccc(Br)c(/C=C/c2ccccc2)c1 | 2%
O=C(NCCNCCNCCNC(=O)c1cc(-c2ccccc2)nc2ccccc12)c1cc(-c2ccccc2)nc2ccccc12 | -4%
CC(C)C(Sc1nc(-c2ccccc2)c(-c2ccccc2)[nH]1)C(=O)NN (stereo not given) | -11%
O=C(CNc1cccc(Cl)c1)Nn1c(-c2ccccc2)nc2ccccc2c1=O | 4%
O=C(COc1ccc(Cl)c(Cl)c1)Nc1ccc[n+](Cc2ccc(Cl)c(Cl)c2)c1 | 39%
CCOC(=O)c1cnccc1CC1(C#N)c2ccccc2C=CN1C(=O)c1ccccc1 (stereo not given) | 3%
O=C1C(N2CCOCC2)=C(Cl)C(=O)c2ncccc21 | 61%
